According to the supplement of paper PMC10849652:
About 8,800 targets were measured; listed, in parts, are those with a hit and a random draw of the rest. About 0.5% of all pairs of compound and target were hits. Unmarked numbers belong to inactive results.

Experiments:
Test in all cases: log2 fold change, soluble protein after heating vs DMSO (PISA); higher = thermal stabilisation; K562 lysate, 10 uM; active = over 0.2 and 3.5 SD of the protein, either way, in both replicates (recomputed)
[1] = compound: CN1CC[C@H](c2c(O)cc(O)c3c(=O)cc(-c4ccccc4Cl)oc23)[C@H](O)C1 [alvocidib]
Method in brief: (§1)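 To prepare the extract, K562 pellets were dounce-homogenised in PBS pH 7.4 with 1 mM MgCl2, giving crude material at 1 mg/mL protein. This was treated with 10 μM compound for 30 min, then heated in aliquots for 3 min over 48°C-58°C before pooling and addition of NP-40 to 0.5% at 4°C. Centrifugation at 21,000xg for 90 min left soluble protein in the supernatant, which TMTpro 16plex LC-MS/MS quantified with equalised channel sums. Results are log-two fold changes in thermal stability compared with solvent controls, from duplicates.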

[2] = compound: CN1CCc2c(c3ccccc3n2Cc2ccc(C(=O)NO)cc2)C1 [Tubastatin A]
Method in brief: as §1

[3] = compound: CNC(=O)C1=CC=CC=C1NC2=NC(=NC=C2Cl)NC3=C(C=C(C=C3)N4CCOCC4)OC
Method in brief: as §1

[4] = compound: CNC(=O)c1ccc(Nc2ncc(C(F)(F)F)c(NCc3nccnc3N(C)S(C)(=O)=O)n2)cc1 [defactinib]
Method in brief: as §1

[5] = compound: CNc1nc(-c2ccc3c(N)n[nH]c3c2)cc(N2C[C@@H](C(=O)NC3CCCCC3)CC[C@H]2C)n1
Method in brief: as §1

[6] = compound: COC(=O)N[C@@H](C)CNc1nccc(-c2cn(C(C)C)nc2-c2cc(Cl)cc(NS(C)(=O)=O)c2F)n1 [encorafenib]
Method in brief: as §1

[7] = compound: COC(=O)[C@H](CCSC)NC(=O)C1=C(C=C(C=C1)NC[C@H](CS)N)C2=CC=CC=C2
Method in brief: as §1

[8] = compound: COc1cc(Nc2ncc3c(n2)-c2ccc(Cl)cc2C(c2c(F)cccc2OC)=NC3)ccc1C(=O)O [alisertib]
Method in brief: as §1

[9] = compound: COc1cc2nc(-c3cc(F)ccc3O)nc(N[C@@H]3CNC[C@H]3C(C)(C)O)c2cc1OC
Method in brief: as §1

[10] = compound: COc1cc2ncnc(Nc3ccc(F)c(Cl)c3)c2cc1OCCCN1CCOCC1 [gefitinib]
Method in brief: as §1

[11] = compound: CS(=O)(=O)CCNCc1ccc(-c2ccc3ncnc(Nc4ccc(OCc5cccc(F)c5)c(Cl)c4)c3c2)o1 [lapatinib]
Method in brief: as §1

[12] = compound: CS(=O)(=O)N1CCN(Cc2cc3nc(-c4cccc5[nH]ncc45)nc(N4CCOCC4)c3s2)CC1 [pictilisib]
Method in brief: as §1

[13] = compound: C[C@@H](Oc1cc(-c2cnn(C3CCNCC3)c2)cnc1N)c1c(Cl)ccc(F)c1Cl [crizotinib]
Method in brief: as §1

[14] = compound: C[C@H](C1=CC=C(C=C1)C(=O)NC2=C3C=CNC3=NC=C2)N
Method in brief: as §1

[15] = compound: C[C@H](Nc1ncnc2nc[nH]c12)c1cc2cccc(Cl)c2c(=O)n1-c1ccccc1 [duvelisib]
Method in brief: as §1

[16] = compound: Cc1cc(Nc2cc(CN3CCOCC3)c3nc(C)c(Cc4ccc(Cl)cc4F)n3n2)n[nH]1 [gandotinib]
Method in brief: as §1

[17] = compound: Cc1cc(Nc2cc(N3CCN(C)CC3)nc(Sc3ccc(NC(=O)C4CC4)cc3)n2)n[nH]1 [tozasertib]
Method in brief: as §1

[18] = compound: Cc1ccc(-n2nc(C(C)(C)C)cc2NC(=O)Nc2ccc(OCCN3CCOCC3)c3ccccc23)cc1 [doramapimod]
Method in brief: as §1

[19] = compound: Cc1ccc(NC(=O)c2ccc(CN3CC[C@H](N(C)C)C3)c(C(F)(F)F)c2)cc1Nc1nccc(-c2cncnc2)n1 [bafetinib]
Method in brief: as §1

[20] = compound: Cc1cccc(CC(=O)N2CCc3c2ccc(-c2cn(C)c4ncnc(N)c24)c3F)n1
Method in brief: as §1

Chain of UniProt P04004 (P04004 whole entry, looked up): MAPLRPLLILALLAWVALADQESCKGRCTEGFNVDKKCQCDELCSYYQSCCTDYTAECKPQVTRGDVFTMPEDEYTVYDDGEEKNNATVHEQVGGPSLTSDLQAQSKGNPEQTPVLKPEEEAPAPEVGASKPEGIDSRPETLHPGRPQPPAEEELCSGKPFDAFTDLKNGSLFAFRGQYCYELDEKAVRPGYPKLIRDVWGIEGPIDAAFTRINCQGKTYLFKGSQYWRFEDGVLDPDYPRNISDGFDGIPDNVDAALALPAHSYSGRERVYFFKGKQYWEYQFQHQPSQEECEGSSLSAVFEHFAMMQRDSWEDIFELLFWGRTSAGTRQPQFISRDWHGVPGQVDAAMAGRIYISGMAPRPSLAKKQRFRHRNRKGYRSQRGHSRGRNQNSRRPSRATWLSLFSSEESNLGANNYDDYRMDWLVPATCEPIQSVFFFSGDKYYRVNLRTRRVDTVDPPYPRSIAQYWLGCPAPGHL
Chain of UniProt A4D1P6 (A4D1P6 whole entry, looked up): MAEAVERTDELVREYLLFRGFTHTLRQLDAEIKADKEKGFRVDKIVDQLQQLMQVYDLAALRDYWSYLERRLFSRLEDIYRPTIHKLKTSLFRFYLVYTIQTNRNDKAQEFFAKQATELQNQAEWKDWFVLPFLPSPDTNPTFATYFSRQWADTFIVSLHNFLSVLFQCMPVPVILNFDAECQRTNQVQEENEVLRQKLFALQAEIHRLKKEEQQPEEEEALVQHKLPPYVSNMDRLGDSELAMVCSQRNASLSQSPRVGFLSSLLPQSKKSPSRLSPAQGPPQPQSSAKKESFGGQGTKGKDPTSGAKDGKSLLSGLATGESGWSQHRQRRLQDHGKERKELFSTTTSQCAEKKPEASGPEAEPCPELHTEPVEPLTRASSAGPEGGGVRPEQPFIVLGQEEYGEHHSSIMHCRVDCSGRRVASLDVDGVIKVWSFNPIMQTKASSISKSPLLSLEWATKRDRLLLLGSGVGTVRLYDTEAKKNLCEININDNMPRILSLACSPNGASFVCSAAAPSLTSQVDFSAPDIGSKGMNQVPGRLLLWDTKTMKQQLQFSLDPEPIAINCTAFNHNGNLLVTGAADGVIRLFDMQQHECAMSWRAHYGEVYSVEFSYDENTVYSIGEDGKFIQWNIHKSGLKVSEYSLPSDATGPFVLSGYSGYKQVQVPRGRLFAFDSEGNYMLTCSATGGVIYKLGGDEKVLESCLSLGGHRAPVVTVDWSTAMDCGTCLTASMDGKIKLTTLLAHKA
Chain of UniProt Q9UNX4 (Q9UNX4 whole entry, looked up): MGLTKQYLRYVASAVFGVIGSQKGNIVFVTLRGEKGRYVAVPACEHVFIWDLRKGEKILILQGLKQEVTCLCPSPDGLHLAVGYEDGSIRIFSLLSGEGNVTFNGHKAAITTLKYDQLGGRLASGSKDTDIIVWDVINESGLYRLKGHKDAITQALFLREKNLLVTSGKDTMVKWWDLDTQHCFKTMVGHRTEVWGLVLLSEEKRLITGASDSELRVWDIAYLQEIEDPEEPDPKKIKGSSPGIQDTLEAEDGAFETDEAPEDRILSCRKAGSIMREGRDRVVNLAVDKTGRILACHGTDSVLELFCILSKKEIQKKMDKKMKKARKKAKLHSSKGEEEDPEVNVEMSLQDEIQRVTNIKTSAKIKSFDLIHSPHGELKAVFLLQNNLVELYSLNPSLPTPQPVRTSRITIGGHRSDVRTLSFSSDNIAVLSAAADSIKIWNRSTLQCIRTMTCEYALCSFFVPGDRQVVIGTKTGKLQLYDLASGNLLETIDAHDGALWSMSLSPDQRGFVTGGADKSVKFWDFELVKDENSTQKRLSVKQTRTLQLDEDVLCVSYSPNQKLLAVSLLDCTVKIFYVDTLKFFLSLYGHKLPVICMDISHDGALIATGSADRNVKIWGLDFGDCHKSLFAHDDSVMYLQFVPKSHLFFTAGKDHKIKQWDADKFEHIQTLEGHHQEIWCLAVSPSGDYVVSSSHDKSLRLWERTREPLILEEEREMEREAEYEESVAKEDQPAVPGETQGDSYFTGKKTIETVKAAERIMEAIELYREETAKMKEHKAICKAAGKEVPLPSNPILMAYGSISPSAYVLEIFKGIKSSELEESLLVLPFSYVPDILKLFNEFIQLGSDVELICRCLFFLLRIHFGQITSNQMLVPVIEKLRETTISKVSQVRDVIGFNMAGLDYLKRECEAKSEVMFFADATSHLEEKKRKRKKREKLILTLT
Chain of UniProt Q96NC0 (Q96NC0 whole entry, looked up): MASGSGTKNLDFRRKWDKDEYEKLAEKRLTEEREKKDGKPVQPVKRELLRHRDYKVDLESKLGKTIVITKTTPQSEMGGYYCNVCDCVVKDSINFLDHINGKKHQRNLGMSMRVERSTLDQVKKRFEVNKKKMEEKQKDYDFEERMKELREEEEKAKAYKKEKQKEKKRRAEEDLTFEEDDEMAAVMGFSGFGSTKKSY
Chain of UniProt Q9Y484 (Q9Y484 whole entry, looked up): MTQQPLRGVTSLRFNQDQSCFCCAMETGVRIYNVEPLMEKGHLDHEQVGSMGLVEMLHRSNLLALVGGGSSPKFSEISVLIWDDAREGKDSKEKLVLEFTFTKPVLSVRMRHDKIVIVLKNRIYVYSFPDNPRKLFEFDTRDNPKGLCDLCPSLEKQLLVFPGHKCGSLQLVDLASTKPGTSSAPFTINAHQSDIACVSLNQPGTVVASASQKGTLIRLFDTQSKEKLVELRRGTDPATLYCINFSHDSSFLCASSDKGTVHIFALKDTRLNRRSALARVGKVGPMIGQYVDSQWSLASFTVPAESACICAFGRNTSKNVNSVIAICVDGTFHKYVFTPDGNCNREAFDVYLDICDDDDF
Chain of UniProt Q96K21 (Q96K21 whole entry, looked up): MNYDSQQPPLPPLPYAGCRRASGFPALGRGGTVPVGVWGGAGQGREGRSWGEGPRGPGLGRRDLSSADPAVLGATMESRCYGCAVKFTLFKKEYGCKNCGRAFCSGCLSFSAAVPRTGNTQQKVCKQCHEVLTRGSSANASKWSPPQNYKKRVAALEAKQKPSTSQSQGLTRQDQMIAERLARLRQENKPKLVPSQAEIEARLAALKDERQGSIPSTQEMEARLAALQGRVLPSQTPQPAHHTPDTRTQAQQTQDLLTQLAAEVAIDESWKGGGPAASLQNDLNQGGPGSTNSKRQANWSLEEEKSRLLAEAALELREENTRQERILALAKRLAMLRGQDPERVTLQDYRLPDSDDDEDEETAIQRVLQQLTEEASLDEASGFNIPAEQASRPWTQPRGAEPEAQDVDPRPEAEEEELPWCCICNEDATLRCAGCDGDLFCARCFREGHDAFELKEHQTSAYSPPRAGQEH
Chain of UniProt Q9H3U1 (Q9H3U1 whole entry, looked up): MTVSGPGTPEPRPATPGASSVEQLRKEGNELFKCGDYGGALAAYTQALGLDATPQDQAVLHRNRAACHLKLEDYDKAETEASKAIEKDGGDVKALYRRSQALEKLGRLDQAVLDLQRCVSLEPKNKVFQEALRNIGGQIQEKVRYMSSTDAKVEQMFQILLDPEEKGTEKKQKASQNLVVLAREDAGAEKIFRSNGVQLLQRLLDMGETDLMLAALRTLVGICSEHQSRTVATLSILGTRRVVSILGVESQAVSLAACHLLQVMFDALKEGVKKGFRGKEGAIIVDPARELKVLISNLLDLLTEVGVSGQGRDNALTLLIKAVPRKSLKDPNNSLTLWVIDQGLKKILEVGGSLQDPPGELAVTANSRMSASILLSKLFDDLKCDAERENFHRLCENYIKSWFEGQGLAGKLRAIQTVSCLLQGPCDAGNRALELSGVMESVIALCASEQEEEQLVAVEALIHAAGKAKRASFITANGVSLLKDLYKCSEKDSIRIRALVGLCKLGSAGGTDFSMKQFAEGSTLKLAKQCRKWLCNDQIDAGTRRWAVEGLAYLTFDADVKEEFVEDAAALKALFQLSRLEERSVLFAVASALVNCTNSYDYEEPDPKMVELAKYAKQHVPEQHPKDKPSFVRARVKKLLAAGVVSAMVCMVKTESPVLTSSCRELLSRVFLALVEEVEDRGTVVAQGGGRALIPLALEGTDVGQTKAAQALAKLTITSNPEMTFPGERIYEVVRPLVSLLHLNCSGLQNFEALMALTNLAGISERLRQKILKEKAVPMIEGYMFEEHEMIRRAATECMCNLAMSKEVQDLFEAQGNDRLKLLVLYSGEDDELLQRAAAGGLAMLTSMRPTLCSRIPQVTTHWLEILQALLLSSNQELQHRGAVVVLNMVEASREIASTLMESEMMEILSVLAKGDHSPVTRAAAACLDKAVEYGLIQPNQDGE
Chain of UniProt Q9UBK9 (Q9UBK9 whole entry, looked up): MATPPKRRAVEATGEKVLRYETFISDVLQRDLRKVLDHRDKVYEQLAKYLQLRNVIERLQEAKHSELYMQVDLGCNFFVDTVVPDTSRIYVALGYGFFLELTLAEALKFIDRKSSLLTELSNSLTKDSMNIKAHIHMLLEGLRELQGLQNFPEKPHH
Chain of UniProt Q86Y07 (Q86Y07 whole entry, looked up): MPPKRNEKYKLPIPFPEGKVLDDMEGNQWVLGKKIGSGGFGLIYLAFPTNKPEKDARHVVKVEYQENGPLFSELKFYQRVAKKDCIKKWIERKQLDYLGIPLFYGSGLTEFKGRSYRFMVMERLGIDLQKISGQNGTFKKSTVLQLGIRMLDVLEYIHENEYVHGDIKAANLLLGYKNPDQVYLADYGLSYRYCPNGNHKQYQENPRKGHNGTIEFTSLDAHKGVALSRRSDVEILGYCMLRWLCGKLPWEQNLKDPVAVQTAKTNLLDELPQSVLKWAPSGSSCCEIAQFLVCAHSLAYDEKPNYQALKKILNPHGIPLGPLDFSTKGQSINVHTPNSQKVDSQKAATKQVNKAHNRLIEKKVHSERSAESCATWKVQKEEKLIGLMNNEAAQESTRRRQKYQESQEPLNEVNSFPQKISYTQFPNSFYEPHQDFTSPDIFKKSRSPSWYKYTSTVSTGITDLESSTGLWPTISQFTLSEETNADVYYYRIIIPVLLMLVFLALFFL
Chain of UniProt P63027 (P63027 whole entry, looked up): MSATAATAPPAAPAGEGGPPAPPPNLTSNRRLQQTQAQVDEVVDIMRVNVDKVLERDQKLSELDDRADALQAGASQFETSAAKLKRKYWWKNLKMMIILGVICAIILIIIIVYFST

Target | log2 fold change [1] | log2 fold change [2] | log2 fold change [3] | log2 fold change [4] | log2 fold change [5] | log2 fold change [6] | log2 fold change [7] | log2 fold change [8] | log2 fold change [9] | log2 fold change [10] | log2 fold change [11] | log2 fold change [12] | log2 fold change [13] | log2 fold change [14] | log2 fold change [15] | log2 fold change [16] | log2 fold change [17] | log2 fold change [18] | log2 fold change [19] | log2 fold change [20]
ZFYVE19 (UniProt Q96K21) | -0.141 | 0.026 | -0.037 | -0.002 | 0.008 | -0.001 | -0.04 | 0.008 | 0 | 0.019 | 0.042 | 0.017 | 0.007 | -0.125 | -0.005 | 0.085 | 0.046 | -0.029 | 0 | 0.149
YTHDC2 (UniProt Q9H6S0) | 0.05 | -0.084 | 0.038 | 0.048 | -0.008 | 0.04 | 0.05 | -0.026 | -0.029 | -0.004 | -0.029 | -0.007 | -0.042 | 0.023 | 0.032 | -0.013 | -0.03 | 0.007 | -0.022 | -0.066
WDR45 isoform 2 (UniProt Q9Y484) | -0.065 | -0.067 | -0.001 | 0.013 | -0.059 | -0.042 | -0.051 | 0.021 | -0.008 | 0.037 | -0.002 | -0.011 | -0.048 | -0.229 (active) | -0.04 | -0.051 | -0.025 | 0.054 | -0.047 | 0.179
UXT isoform 2 (UniProt Q9UBK9) | -0.038 | 0.081 | 0.015 | 0.069 | 0.574 (active) | -0.081 | 0.025 | -0.041 | 0.038 | 0.04 | -0.018 | -0.073 | 0.003 | -0.018 | -0.006 | 0.084 | -0.053 | 0.012 | 0.089 | 0.065
WDR3 (UniProt Q9UNX4) | 0.008 | -0.099 | -0.013 | 0.031 | -0.048 | -0.008 | 0.046 | 0.03 | -0.007 | -0.01 | -0.012 | -0.113 | -0.003 | -0.054 | 0.008 | -0.022 | 0.003 | 0.01 | -0.083 | 0.14
WDR6 (UniProt Q9NNW5) | -0.009 | -0.077 | -0.004 | 0.003 | -0.011 | 0.015 | 0.031 | 0.005 | 0.016 | -0.013 | -0.023 | -0.03 | -0.049 | -0.05 | -0.005 | -0.007 | -0.013 | -0.007 | -0.022 | 0.024
USP48 (UniProt Q86UV5) | -0.193 | -0.069 | 0.123 | 0.024 | 0.054 | -0.016 | 0.018 | -0.015 | 0.09 | -0.069 | -0.05 | 0.037 | 0.13 | -0.577 (active) | -0.022 | 0.068 | 0.035 | -0.181 | -0.134 | 0.182
VRK2 (UniProt Q86Y07) | 0.503 (active) | -0.017 | 0.067 | 0.156 | -0.044 | -0.068 | 0.032 | -0.033 | 0.008 | -0.08 | 0.03 | 0.002 | -0.069 | 0.353 (active) | -0.016 | -0.04 | -0.026 | -0.063 | -0.03 | 0.03
WIPI2 (UniProt Q9Y4P8) | -0.036 | 0.005 | -0.007 | 0.036 | -0.051 | 0.029 | 0.049 | -0.033 | -0.012 | -0.027 | 0.006 | -0.024 | -0.02 | -0.086 | -0.008 | 0.089 | -0.003 | 0.098 | -0.025 | 0.035
VPS41 (UniProt P49754) | 0.068 | -0.128 | 0.03 | 0.006 | -0.055 | 0.019 | -0.072 | -0.043 | 0.006 | -0.004 | -0.018 | -0.046 | -0.011 | 0.079 | -0.021 | -0.093 | 0.047 | 0.023 | -0.021 | -0.05
WDR91 (UniProt A4D1P6) | -0.018 | -0.097 | 0.017 | -0.003 | -0.056 | 0.026 | 0.1 | 0.013 | -0.007 | -0.004 | -0.003 | -0.012 | -0.009 | -0.001 | 0.002 | 0.048 | 0 | 0.038 | -0.05 | 0.052
ZMAT2 (UniProt Q96NC0) | -0.001 | 0.053 | -0.012 | -0.001 | -0.037 | -0.035 | -0.014 | 0.009 | 0.001 | 0.013 | 0.006 | 0.003 | -0.005 | 0.02 | -0.034 | -0.035 | -0.028 | 0.042 | 0.053 | -0.043
UNC45A (UniProt Q9H3U1) | -0.017 | -0.146 | 0 | 0.018 | -0.011 | -0.003 | 0.044 | 0.006 | 0.001 | -0.02 | -0.006 | -0.026 | -0.045 | 0.019 | -0.003 | -0.111 | 0 | 0.027 | -0.018 | 0.021
VTN (UniProt P04004) | -0.112 | -0.012 | -0.095 | 0.104 | -0.061 | 0.089 | -0.074 | -0.041 | 0.014 | 0.009 | -0.057 | 0.026 | 0.019 | -0.384 (active) | 0.018 | 0.164 | -0.006 | -0.023 | -0.054 | 0.148
WDR77 (UniProt Q9BQA1) | 0.242 (active) | 0.004 | 0.002 | -0.012 | 0.012 | 0.055 | -0.07 | -0.031 | -0.024 | -0.003 | 0.012 | 0.016 | -0.027 | 0.014 | 0.119 | -0.037 | -0.005 | 0.008 | -0.024 | -0.047
VAMP2 (UniProt P63027) | 0.019 | 0.027 | 0.035 | 0.112 | -0.01 | 0.05 | -0.057 | 0.014 | 0.001 | 0.018 | 0.045 | -0.05 | 0.105 | 0.062 | 0.051 | -0.057 | 0.074 | -0.083 | -0.002 | -0.147
